The entries come from a sample that favours the strongest signals as a whole.
Tests used:
Test in all cases: glycan array binding signal (z-score within array); higher = stronger binding
Conditions in all cases: glycan notation: IUPAC condensed, linker removed
[1] = biological target: Gal(b1-4)GlcNAc(b1-3)Gal(b1-4)GlcNAc(b1-3)GalNAc
Summary of the method: (§1)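 The binding signal is a Z-score computed within each array and averaged over linkers. Arrays of the same protein sequence at different concentrations or buffers were also averaged together. Data originate from 3228 arrays in the Consortium for Functional Glycomics database, kept only where the protein sequence was available.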

[2] = biological target: Gal(b1-6)Gal
Summary of the method: as §1

[3] = biological target: Gal3S(b1-3)[Fuc(a1-4)]GlcNAc
Summary of the method: as §1

[4] = biological target: Gal6S(b1-3)GlcNAc
Summary of the method: as §1

[5] = biological target: Gal6S(b1-4)Glc6S
Summary of the method: as §1

[6] = biological target: GalNAc3S(b1-4)GlcNAc3S
Summary of the method: as §1

[7] = biological target: GlcNAc(a1-3)Gal(b1-4)GlcNAc
Summary of the method: as §1

[8] = biological target: GlcNAc(a1-4)Gal(b1-4)GalNAc
Summary of the method: as §1

[9] = biological target: GlcNAc(a1-4)Gal(b1-4)GlcNAc(b1-3)Gal(b1-4)GlcNAc
Summary of the method: as §1

[10] = biological target: GlcNAc(b1-3)Gal(b1-4)GlcNAc(b1-3)[GlcNAc(b1-3)Gal(b1-4)GlcNAc(b1-3)]GalNAc
Summary of the method: as §1

[11] = biological target: GlcNAc(b1-4)GlcNAc(b1-4)GlcNAc(b1-4)GlcNAc(b1-4)GlcNAc
Summary of the method: as §1

[12] = biological target: Kdn(a2-6)Gal(b1-4)GlcNAc
Summary of the method: as §1

[13] = biological target: Man(a1-2)Man(a1-3)[Man(a1-2)Man(a1-6)]Man(a1-6)[Man(a1-2)Man(a1-2)Man(a1-3)]Man
Summary of the method: as §1

[14] = biological target: Neu5Ac(a2-3)Gal(b1-3)[GlcNAc(b1-6)]GalNAc
Summary of the method: as §1

[15] = biological target: Neu5Ac(a2-3)Gal(b1-3)[Neu5Ac(a2-6)]GlcNAc(b1-3)[Fuc(a1-3)[Gal(b1-4)]GlcNAc(b1-6)]Gal(b1-4)Glc
Summary of the method: as §1

[16] = biological target: Neu5Ac(a2-3)Gal(b1-4)GlcNAc
Summary of the method: as §1

[17] = biological target: Neu5Ac(a2-3)Gal(b1-4)GlcNAc(b1-6)[Neu5Ac(a2-3)Gal(b1-3)]GalNAc
Summary of the method: as §1

[18] = biological target: Neu5Ac(a2-3)Gal(b1-4)[Fuc(a1-3)]GlcNAc(b1-6)[Gal(b1-3)]GalNAc
Summary of the method: as §1

[19] = biological target: Neu5Ac(a2-6)Gal(b1-4)GlcNAc
Summary of the method: as §1

[20] = biological target: Neu5Ac(a2-6)Gal(b1-4)GlcNAc(b1-2)Man(a1-3)[Man(a1-6)]Man(b1-4)GlcNAc(b1-4)GlcNAc
Summary of the method: as §1

[21] = biological target: Neu5Ac(a2-6)Gal(b1-4)GlcNAc(b1-3)Gal(b1-4)[Fuc(a1-3)]GlcNAc(b1-3)Gal(b1-4)[Fuc(a1-3)]GlcNAc
Summary of the method: as §1

[22] = biological target: Neu5Ac(a2-6)Gal(b1-4)GlcNAc6S
Summary of the method: as §1

[23] = biological target: Neu5Ac(a2-6)GlcNAc(b1-4)GlcNAc(b1-4)GlcNAc
Summary of the method: as §1

[24] = biological target: Neu5Ac(a2-8)Neu5Ac(a2-8)Neu5Ac
Summary of the method: as §1

B1: CpGal16 (Clavelina picta) (protein)
chain: MAKMITNYVGKRIECIMVATDMMSTVFSLASATGDLPFYINFRQRENSIVMNTRVHGKWQYEKSQSSGGMNFYEPFRLVVEVRPSVFKVTVSTMGEEDGITFNLQYSQITIKPDEIVAMHLGYCNLRSELLVTDL
- glycan array binding signal (z-score) [1]: -0.168
- glycan array binding signal (z-score) [2]: -0.407
- glycan array binding signal (z-score) [3]: -0.266
- glycan array binding signal (z-score) [4]: -0.282
- glycan array binding signal (z-score) [5]: -0.12
- glycan array binding signal (z-score) [6]: 0.397
- glycan array binding signal (z-score) [7]: -0.249
- glycan array binding signal (z-score) [8]: -0.312
- glycan array binding signal (z-score) [9]: -0.32
- glycan array binding signal (z-score) [10]: -0.168
- glycan array binding signal (z-score) [11]: -0.348
- glycan array binding signal (z-score) [12]: -0.352
- glycan array binding signal (z-score) [13]: -0.232
- glycan array binding signal (z-score) [14]: -0.388
- glycan array binding signal (z-score) [15]: -0.357
- glycan array binding signal (z-score) [16]: -0.378
- glycan array binding signal (z-score) [17]: -0.324
- glycan array binding signal (z-score) [18]: 0.134
- glycan array binding signal (z-score) [19]: -0.456
- glycan array binding signal (z-score) [20]: -0.395
- glycan array binding signal (z-score) [21]: -0.419
- glycan array binding signal (z-score) [22]: -0.303
- glycan array binding signal (z-score) [23]: -0.261
- glycan array binding signal (z-score) [24]: -0.39

Reference: the supplement of paper PMC8728848
